Measured values from PubChem BioAssay (NCATS).
Several values for one entry are separate records, joined by “and”; a condition that tells them apart may be missing. Identical values can stand only once. Inconclusive results are not listed. Some structures have more than one record in an assay (separate samples or runs), and their calls can disagree. Activity calls are given as the source filed them. Unless noted, calls follow the shape of the dose curve; as a rule, active = well fitted curve in the direction sought with a large enough effect; inconclusive = small, poorly fitted or top-dose-only effect, or another doubt; inactive = no such curve, though single readings can be large; an effect the other way counts as inactive or inconclusive.

Assays:
[1] = qHTS assay for small molecule disruptors of the mitochondrial membrane potential - 5 hr assay (AID 651755; calls by dose curve; also: nearly all actives have a fitted effect of over 40% in size; also: potency is read from the fitted curve at half-maximal effect)
Summary of the method: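 Membrane-potential dye readout: red aggregate (540 ex/590 em) versus green monomer (490 ex/535 em) fluorescence after 30 min dye loading, following 5 hr compound exposure at 37C of overnight-plated HepG2 cells.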

[2] = biological target: Tumor necrosis factor (Homo sapiens) (UniProt P01375); assay: qHTS assay to identify small molecules that stimulate Tumor Necrosis Factor-alpha (TNF-alpha) secretion (AID 651757; active = well fitted curve in the direction sought with a large enough effect in the signal ratio; the % refers to the signal ratio; also: 0% is about no effect)
Sequence of Tumor necrosis factor (Homo sapiens) (P01375 whole entry, looked up): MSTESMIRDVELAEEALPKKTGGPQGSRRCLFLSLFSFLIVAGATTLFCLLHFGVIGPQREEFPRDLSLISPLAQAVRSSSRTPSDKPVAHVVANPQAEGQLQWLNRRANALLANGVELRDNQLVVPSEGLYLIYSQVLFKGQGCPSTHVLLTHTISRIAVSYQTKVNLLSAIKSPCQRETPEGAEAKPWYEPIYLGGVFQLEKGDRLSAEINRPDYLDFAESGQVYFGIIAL
Summary of the method: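 Using 3000 THP-1 cells per well, compounds and controls were applied for 17 hrs at 37 C. Detection followed with two labeled anti-TNF-alpha antibodies (cryptate donor, XL665 acceptor) for 3 hr at room temperature, measured by TR-FRET.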

[3] = qHTS assay for environmental chemicals that activate the Aryl hydrocarbon Receptor (AhR) signaling pathway (AID 651777); settings: 1A2-DRE human hepatoma cells, luciferase, 24 h; activation: stronger effect = higher value; also: % of control where 0% means no effect; nearly all actives have a fitted effect of over 15% in size
Summary of the method: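 Luminescence (One-Glo, 30 min, room temperature) reports AhR-driven luciferase in stably transfected human hepatoma cells bearing DRE and CYP1A2 promoter. Cells (1,200/well) were treated with compound for 24 hr at 37 C in qHTS format.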

[4] = biological target: Peroxisome proliferator-activated receptor alpha (Homo sapiens) (UniProt Q07869); assay: qHTS assay for small molecule agonists of the peroxisome proliferator-activated receptor alpha (PPARalpha) signaling pathway (AID 651778); settings: PathHunter PPARalpha complementation, chemiluminescence, 6 h; stronger effect = higher value; also: % of control where 0% means no effect
Sequence of Peroxisome proliferator-activated receptor alpha (Homo sapiens) (Q07869 whole entry, looked up): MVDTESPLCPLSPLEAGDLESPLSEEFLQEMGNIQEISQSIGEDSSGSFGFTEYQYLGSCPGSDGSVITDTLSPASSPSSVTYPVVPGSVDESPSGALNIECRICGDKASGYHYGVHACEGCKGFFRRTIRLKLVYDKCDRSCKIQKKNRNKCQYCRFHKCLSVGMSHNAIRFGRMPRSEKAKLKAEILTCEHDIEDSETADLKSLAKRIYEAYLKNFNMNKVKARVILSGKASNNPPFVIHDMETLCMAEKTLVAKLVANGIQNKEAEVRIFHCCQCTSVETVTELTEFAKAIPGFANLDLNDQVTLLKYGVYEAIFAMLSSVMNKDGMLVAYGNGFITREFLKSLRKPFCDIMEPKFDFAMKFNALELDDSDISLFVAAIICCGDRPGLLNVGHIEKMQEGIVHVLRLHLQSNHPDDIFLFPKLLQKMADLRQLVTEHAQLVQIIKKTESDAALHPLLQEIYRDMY
Summary of the method: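 Chemiluminescence from complemented enzyme reported PPARalpha activation in cells after 6 hr of compound treatment at 37 C. The detection reagent was incubated for 60 min at room temperature, and compounds were scored as agonists.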

[5] = biological target: Nuclear receptor ROR-gamma (Homo sapiens) (UniProt P51449); assay: qHTS assay for small molecule antagonists of the retinoid-related orphan receptor gamma (ROR-gamma) signaling pathway (AID 651802); also: nearly all actives have a fitted effect of over 60% in size; also: potency is read from the fitted curve at half-maximal effect
Sequence of Nuclear receptor ROR-gamma (Homo sapiens) (P51449 whole entry, looked up): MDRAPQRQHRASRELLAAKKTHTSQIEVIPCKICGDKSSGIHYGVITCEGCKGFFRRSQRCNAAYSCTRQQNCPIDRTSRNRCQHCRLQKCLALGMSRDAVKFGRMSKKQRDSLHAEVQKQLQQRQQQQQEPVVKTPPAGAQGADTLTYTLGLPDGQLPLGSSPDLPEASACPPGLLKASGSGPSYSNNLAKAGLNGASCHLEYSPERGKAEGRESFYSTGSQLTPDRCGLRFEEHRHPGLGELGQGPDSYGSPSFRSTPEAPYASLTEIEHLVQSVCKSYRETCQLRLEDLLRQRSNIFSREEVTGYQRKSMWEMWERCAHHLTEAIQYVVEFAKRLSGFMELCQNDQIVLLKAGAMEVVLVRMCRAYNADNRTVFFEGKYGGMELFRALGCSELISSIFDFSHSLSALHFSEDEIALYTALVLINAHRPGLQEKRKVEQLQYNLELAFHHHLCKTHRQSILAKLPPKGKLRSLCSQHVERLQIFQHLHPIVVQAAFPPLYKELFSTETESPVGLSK
Summary of the method: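 Doxycycline-induced reporter activity in engineered CHO cells (TET-inducible ROR, RORE-LUC) was measured by luminescence after 16hr compound exposure at 37C.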

[6] = qHTS assay for small molecule agonists of the antioxidant response element (ARE) signaling pathway measured by Nrf2-dependant transcriptional activity (AID 720636; active = well fitted curve in the direction sought with a large enough effect in the repeat runs; an effect the other way counts as inactive or inconclusive; also: potency is read from the fitted curve at half-maximal effect; as to activation: % of control where 0% means no effect)
Summary of the method: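 Nrf2-dependent transcription read as ONE-Glo luciferase signal from ARE-luc HepG2 reporter cells after 16 hr compound treatment at 37 C, 5% CO2, in assay medium with 1% dialyzed FBS.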

[7] = qHTS assay for small molecule antagonists of the retinoid-related orphan receptor gamma (ROR-gamma) signaling pathway - cell viability counter screen (AID 720652; active = well fitted curve in the direction sought with a large enough effect in the repeat runs; an effect the other way counts as inactive or inconclusive;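 also: compound exposure lasted 16 hr before ATP read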; also: potency is read from the fitted curve at half-maximal effect)
Summary of the method: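 ATP-based viability readout in the ROR-gamma reporter CHO cells after 16 hr compound exposure under doxycycline induction.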

[8] = qHTS assay for small molecule agonists of the antioxidant response element (ARE) signaling pathway measured by Nrf2-dependant transcriptional activity - cell viability counter screen (AID 720653; active = well fitted curve in the direction sought with a large enough effect in the repeat runs; an effect the other way counts as inactive or inconclusive; also: potency is read from the fitted curve at half-maximal effect; as to max response: % is scaled to controls: 0 for no effect and ±100 for the full control effect); settings: ARE-bla HepG2 viability, CellTiter-Glo ATP luminescence, 16 h; max response: stronger effect = lower value
Summary of the method: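 Cytotoxicity counter screen: intracellular ATP quantified by CellTiter-Glo luminescence in the same ARE-bla HepG2 plates, after 16 h compound exposure and a 2 h beta-lactamase substrate step.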

[9] = qHTS assay for small molecule activators of the p53 signaling pathway (AID 651743; active = well fitted activation curve with a large enough effect in the signal ratio, not every such curve was filed as active; the % refers to the signal ratio; also: series mostly up to about 92 µM; % of control where 0% means no effect); settings: HCT-116 p53RE-bla, beta-lactamase FRET ratio, 16 h; activation: stronger effect = higher value
Summary of the method: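 A beta-lactamase reporter under p53 response element control, stably carried by HCT-116 cells, reported pathway activation. Test compounds were applied for 16 hours at 37 C, and fluorescence was measured 2 hours after adding the B/G FRET substrate.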

[10] = qHTS assay for small molecule activators of the nuclear factor-kappa B (NF-kB) signaling pathway (AID 651749; active = well fitted activation curve with a large enough effect in the signal ratio; the % refers to the signal ratio; also: series mostly up to about 77 µM; % of control where 0% means no effect); settings: NF-kB-bla ME-180 cells, beta-lactamase FRET ratio, 16 h; stronger effect = higher value
Summary of the method: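 FRET-based beta-lactamase detection in ME-180 cells reports NF-kB response-element-driven transcription following overnight (16 hr) compound treatment.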

[11] = qHTS assay for small molecule agonists of the antioxidant response element (ARE) signaling pathway (AID 651741; active = well fitted activation curve with a large enough effect in the signal ratio; the % refers to the signal ratio; also: potency is read from the fitted curve at half-maximal effect; as to activation: % of control where 0% means no effect)
Summary of the method: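 Agonist activity is measured as ARE-driven beta-lactamase expression in a stable HepG2 reporter line, using 16 h compound treatment at 37 C and a FRET substrate fluorescence readout after 2 h.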

[12] = qHTS assay to identify small molecules that stimulate interleukin-8 (IL-8) secretion (AID 651758; active = well fitted activation curve with a large enough effect in the signal ratio; the % refers to the signal ratio; also: potency is read from the fitted curve at half-maximal effect; as to activation: 0% is about no effect)
Summary of the method: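 Secreted IL-8 measured homogeneously by TR-FRET (two labelled anti-IL-8 antibodies, 1-3 h at room temperature) after a 16 h, 37 C compound treatment of THP-1 cells at 2000 cells/well.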

SMILES	Potency [1]	outcome [2]	activation [3]	max response [4]	Potency [5]	Potency [6]	Potency [7]	Potency [8]	activation [9]	activation [10]	max response [8]	Potency [11]	Potency [12]
C[C@H]1CC[C@@H]2[C@@H](C)[C@H]3[C@H](C[C@H]4[C@@H]5CC=C6CC(O[C@@H]7O[C@H](CO)[C@H](O)[C@H](O[C@@H]8O[C@H](CO)[C@@H](O)[C@H](O)[C@H]8O)[C@H]7O[C@H]7O[C@@H](C)[C@H](O)[C@@H](O)[C@H]7O)CC[C@]6(C)[C@H]5CC[C@]34C)N2C1 (stereo not given in full)	33.5 µM (active)	inactive	-8.71% (inactive)	-0.952% (inactive)	13.3 µM (active)	inactive	18.8 µM (active)	44.7 µM (active)					
O=C/C=C/c1ccccc1	inactive	inactive	2.17% (inactive) and 1.64% (inactive)	0.173% (inactive) and 5.71% (inactive)	inactive		inactive		-1.3% (inactive) and 1.6% (inactive)	-1.46% (inactive) and -0.692% (inactive)	12.8% (inactive) and -6.35% (inactive)		
N#CN			1.29% (inactive)	0.0862% (inactive)		inactive				0.422% (inactive)	-18.5% (inactive)	inactive	
O=C1CCO1	inactive	inactive	1.44% (inactive)	-1.17% (inactive)	inactive	inactive	inactive			-0.561% (inactive)	5.4% (inactive)		
CCCSP(=O)(OCC)SCCC			-2.38% (inactive)	0.388% (inactive)		inactive					-15.9% (inactive)		
O=C(O)C(Cl)(Cl)Cl	inactive	inactive		3.26% (inactive) and -0.682% (inactive)	inactive	inactive	inactive		0.586% (inactive) and -1.1% (inactive)		-1.81% (inactive) and -2.86% (inactive)	inactive	inactive
[Cl-].[Cl-].[Hg+2]	inactive		1.68% (inactive)	-13.7% (inactive)	1.06 µM (active)	21.1 µM (active)	1.68 µM (active)		5.15% (inactive)		-13.5% (inactive)	29.8 µM (active)	
C[CH2][Hg][S]c1ccccc1C(=O)O			-11.2% (inactive)	-9.74% (inactive)				44.7 µM (active)					
O=C1C2CC=CCC2C(=O)N1SC(Cl)(Cl)Cl (stereo not given)	23.7 µM (active) and 33.5 µM (active)	inactive	-4.61% (inactive) and -3.77% (inactive) and 2.69% (inactive)	-6.31% (inactive) and -2.76% (inactive) and -2.09% (inactive)		inactive	29.8 µM (active)	28.2 µM (active)	-1.26% (inactive) and 18.6% (inactive)	-2.11% (inactive)	-23.3% (inactive)		
CCCCCCCCOC(=O)c1ccccc1C(=O)OCCCCCCCC	inactive	inactive	-0.0695% (inactive) and 0.763% (inactive)	0.808% (inactive) and 0.946% (inactive)	inactive	inactive			1.9% (inactive) and -2.06% (inactive)	-1.07% (inactive) and -0.62% (inactive)	-5.46% (inactive) and -4.31% (inactive)	inactive	
O=C1C[C@@H]2OCC=C3CN4CC[C@]56c7ccccc7N1[C@H]5[C@H]2[C@H]3C[C@H]46			0.363% (inactive)	-1.11% (inactive)		inactive			-1.99% (inactive)	-1.87% (inactive)	-11.2% (inactive)	inactive	
CC(C)CCON=O	inactive	inactive	-0.695% (inactive)	-0.247% (inactive)	inactive	inactive	inactive		-3.9% (inactive)		1.97% (inactive)		inactive
C[C@H]1CCC[C@H](O)CCCCCc2cc(O)cc(O)c2C(=O)O1	37.6 µM (active)	inactive	-1.64% (inactive)	-2.71% (inactive)	42.2 µM (active)	inactive	inactive		-0.975% (inactive)	-0.26% (inactive)	-13.4% (inactive)		
CCOC(=O)c1ccccc1C(=O)OCC		inactive		0.572% (inactive) and -3.94% (inactive) and -0.67% (inactive)	inactive	inactive	inactive		4.4% (inactive) and -0.806% (inactive) and -0.919% (inactive)	1.25% (inactive) and 1.36% (inactive) and -0.459% (inactive)	8.89% (inactive) and -10.7% (inactive) and -8.42% (inactive)	inactive	inactive
CC[C@H](C)[C@H]1O[C@]2(C=C[C@@H]1C)C[C@@H]1C[C@@H](C/C=C(\C)[C@@H](O[C@H]3C[C@H](OC)[C@@H](O[C@H]4C[C@H](OC)[C@@H](O)[C@H](C)O4)[C@H](C)O3)[C@@H](C)/C=C/C=C3\CO[C@@H]4[C@H](O)C(C)=C[C@@H](C(=O)O1)[C@]34O)O2			-12.2% (inactive)	7.18% (inactive)		inactive		39.8 µM (active)					
CC(C)(C)c1cc(O)ccc1O	inactive	inactive	12.6% (inactive) and 10.4% (inactive)	-2.46% (inactive) and -4.08% (inactive) and -1.53% (inactive)	16.8 µM (active) and 29.8 µM (active)		inactive		-3.68% (inactive) and -3.53% (inactive) and -5.7% (inactive)	-2.1% (inactive) and -2.15% (inactive) and -3.27% (inactive)	21.5% (inactive) and -0.658% (inactive) and -3.53% (inactive)		inactive and 66.8 µM (active)
ClCC1CO1 (stereo not given)	inactive	inactive	-0.99% (inactive)	-4.69% (inactive)	inactive	inactive	inactive		-3.68% (inactive)	0.581% (inactive)	-2.98% (inactive)		inactive
C#CCN1CC(=O)N(COC(=O)C2C(C=C(C)C)C2(C)C)C1=O (stereo not given)			3.63% (inactive)	0.547% (inactive)					-4.17% (inactive)	1.36% (inactive)	2.56% (inactive)		
